# The list is not random: actives were taken first. Their share in the collection is about 2.4%.
# D2 ag-1 = D2 dopamine receptor (human) agonism; HEK293 T-REx D2 cells, calcium flux agonist mode; activation, % at 2 µM; P14416; 0.53% of 340,000 active;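 active = activation over 3 SD above normal in the single-dose calcium agonist read, cut at about 30% in these data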; note: 0% is about no effect
# Target sequence (P14416 whole entry, looked up): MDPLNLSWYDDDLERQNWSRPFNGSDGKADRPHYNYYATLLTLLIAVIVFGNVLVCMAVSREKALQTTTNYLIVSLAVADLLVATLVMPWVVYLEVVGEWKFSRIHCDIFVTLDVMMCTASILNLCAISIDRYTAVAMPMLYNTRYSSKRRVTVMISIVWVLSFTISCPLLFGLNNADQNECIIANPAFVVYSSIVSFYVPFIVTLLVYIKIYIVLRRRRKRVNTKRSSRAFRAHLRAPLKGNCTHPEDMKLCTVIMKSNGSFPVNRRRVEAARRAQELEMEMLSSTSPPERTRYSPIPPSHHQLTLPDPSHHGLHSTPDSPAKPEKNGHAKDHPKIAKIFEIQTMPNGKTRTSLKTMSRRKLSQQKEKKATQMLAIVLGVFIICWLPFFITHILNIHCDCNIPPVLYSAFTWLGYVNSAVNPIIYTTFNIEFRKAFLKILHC
#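 Tetracycline-induced HEK293 Trex cells with D2 receptor force-coupled to calcium signaling, plated overnight at 30 C and loaded with no-wash calcium dye. Calcium flux read kinetically for 180 s after compound addition; responses flag agonists.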
# D2 antagonist = antagonizes the human D2 dopamine receptor | inhibition, % at 10 µM | HEK293 TREx D2 cells, calcium flux, dopamine EC80 | P14416 | AID 485344 | 2% of 340,000 active; in the data active = inhibition above about 30%; inactive = below that, where a call was filed; note: 0% is about no effect
#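 Dopamine at EC80 is the agonist stimulus; test compounds precede it by 180 s. Calcium flux read kinetically in a force-coupled, inducible HEK293 T-REx D2 cell line.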
# D2 ag-2 = human D2 receptor agonism in beta-arrestin assay | P14416 | DiscoveRx PathHunter D2 beta-arrestin, luminescence, 90 min; 100% = 57 uM dopamine signal | 0.084% of 360,000 active | AID 624465 | activation, % (no concentration beside the values); in the data active = activation above about 40%; inconclusive = between about 15% and that limit
#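 Agonist mode: compounds alone added to overnight-plated D2 PathHunter cells for 90 min at 37 C, with 57 uM final dopamine (EC100) defining full response. Beta-arrestin recruitment detected by chemiluminescent reagent, read after 1 h at ambient temperature.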
# D2 PAM-1 = positively modulates the human D2 dopamine receptor allosterically; potentiation, % at 10 µM; 0.34% of 340,000 active; AID 485347; HEK293 T-REx D2, calcium flux, EC20 dopamine potentiation; P14416;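 active = potentiation over 3 SD above the plate norm, cut at about 30% in these data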; note: 0% is about no effect
#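 Primary screen. Calcium kinetics in induced HEK293 T-REx D2 cells: compound pre-addition 180 s, EC20 dopamine, 180 s more.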
# D2 PAM-2 = potentiates the human D2 dopamine receptor allosterically; P14416; DiscoveRx D2 beta-arrestin cells, luminescence, 90 min; 100% = 57 uM dopamine signal; potentiation, % (no concentration beside the values); 0.23% of 360,000 active; in the data active = potentiation above about 50%; inconclusive = mostly about 30% to 49%
#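 PathHunter beta-arrestin assay in DiscoveRx D2 cells. Compounds were added with an EC20 of dopamine (50 nM final) for 90 min at 37 deg C. Luminescence was read 1 h after detection reagent, with 57 uM dopamine as the EC100 control.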
# * hit, by the source's call; ? = inconclusive; nt = no result shown; ! = a repeat was not active.
SMILES,D2 ag-1,D2 antagonist,D2 ag-2,D2 PAM-1,D2 PAM-2
COC(=O)C1=C(C(=O)OC)N2C=CC=CC2(C)C(C(=O)OC)=C1C(=O)OC (stereo unspecified),-2,32*,-3,-1,-9
COc1ccc(OC)c(NC(=O)CN2C(=O)CSc3ccc(S(=O)(=O)N4CCCC4)cc32)c1,0,-10,-5,33*,-2
CC(C)c1ccc(OCC(O)CN2CCN(c3ccc(F)cc3)CC2)cc1 (stereo unspecified),29,nt,nt,-16,nt
Cc1ncc(CN2CCC(CO)(CCc3ccccc3)CC2)s1,1,81*,-3,-38,-23
OCC1(Cc2ccccc2)CCN(Cc2cnn(-c3ccccc3F)c2)CC1,0,31*,-2,-21,-18
Cc1cc(C(=O)OCC(=O)NCCc2ccc(S(N)(=O)=O)cc2)c2ccccc2n1,0,38*,-2,0,-4
O=C(CCc1ccc(O)c(O)c1)N/N=C/c1ccc2c(c1)OCO2,19,42*,?,2,-1
CN1CCN(CCC(=O)N/N=C/c2ccccc2F)CC1,0,2,-1,-8,0
Nn1c(SCC(=O)N2CCCCCC2)nnc1-c1ccncc1,-1,30*,2,1,2
O=C(O)CCC(=O)N1CCc2cc(S(=O)(=O)N3CCC(Cc4ccccc4)CC3)ccc21,1,34*,-4,1,-4
COc1ccc(-c2cc3ccccc3oc2=O)cc1NC(=O)c1ccc(Br)o1,1,-6,-6,-8,-14
Cc1ccc(NC(=O)c2oc3ccc(S(=O)(=O)N4CCCCC4)cc3c2C)c(C)c1,-1,nt,nt,1,nt
CCCSc1ncc(Cl)c(C(=O)Nc2c(C(=O)c3ccc(F)cc3)oc3ccccc23)n1,1,nt,nt,0,nt
CCCCN(C(=O)c1ccc2c(c1)OCO2)C1CCS(=O)(=O)C1 (stereo unspecified),2,-26,-3,2,0
Cc1ccc(NC(=S)N(CCCN2CCCC(C)C2)Cc2ccco2)cc1C (stereo unspecified),nt,46*,-5,-24,-35
CCn1cc(C(=O)OCC(=O)c2cc(C)n(-c3cccc(C(F)(F)F)c3)c2C)c(=O)c2ccc(C)nc21,-1,2,9,31*,8
CC1(C)NC(=O)N(CC(=O)OCC(=O)c2ccc(Br)s2)C1=O,nt,nt,-4,nt,-9
COc1ccc(NC(=O)CN(C)C(=O)c2cc(S(=O)(=O)N(C)C)ccc2N2CCCC2)cc1,1,38*,0,8,3
Cc1ccc(CN=c2c([N+](=O)[O-])nn(-c3ccc(Cl)cc3)n2O)cc1,-1,11,1,2,5
Cc1ccn2c(Nc3ccc4c(c3)OCO4)c(-c3ccc(C)o3)nc2c1,0,nt,nt,-5,nt
CCOC(=O)c1ccc(CN(Cc2ccccc2C)S(=O)(=O)c2ccc(F)c(C(=O)Nc3cccc(OC)c3)c2)cc1,nt,nt,nt,11,nt
COc1ccc(C(=O)/C=C/Nc2ccc(S(=O)(=O)Nc3cc(OC)nc(OC)n3)cc2)c(OC)c1,0,31*,-2,7,2
NC(=O)CC(NC(=O)Cc1cccc2ccccc12)c1ccc(NC2CCN(Cc3ccccc3)CC2)c([N+](=O)[O-])c1 (stereo unspecified),0,32*,-3,-3,-15
COc1ccc([C@@]23Oc4cc(OC)cc(OC)c4[C@]2(O)[C@H](O)[C@H](C(=O)N(C)C)[C@H]3c2ccccc2)cc1,nt,nt,-5,nt,-17
CN1CCN(c2nc(-c3ccccc3)cc(C(F)(F)F)n2)CC1,-1,75*,-3,-7,-36
SMILES,D2 ag-1,D2 antagonist,D2 ag-2,D2 PAM-1,D2 PAM-2
CN(C)CCCNCCCNC(=O)c1ccccn1,-1,19,-1,-5,-4
NC(=O)C1CCN(C(=O)CN2CCc3ccccc32)CC1,-1,45*,1,-14,1
CCCOC(=O)Nc1ccc(C(N)=O)cc1,0,-6,-1,-5,-5
CC(C)(C)C(=O)N1CCc2cc(-c3csc(N)n3)ccc21,0,-9,10,33*,-14
Cc1ccccc1Nc1c(-c2ccc(O)cc2)nc2c(C)cccn12,nt,nt,nt,9,nt
Cn1c(=O)c2c(c3ccccc31)OC(=O)CC2c1cccc(F)c1 (stereo unspecified),1,nt,nt,5,nt
COc1ccc(C(=O)O/N=C(\N)c2ccccc2)cc1OC,1,-6,10,5,?
Cc1cccc(-n2c(=O)c3c(c4cc(C)ccc4n3C)n(CC(=O)NCC3CCCO3)c2=O)c1 (stereo unspecified),nt,nt,nt,-7,nt
Cc1ccc(CN2CCC(c3nc4ccc(Cl)cc4[nH]3)CC2)cc1,0,87*,-1,-15,-31
CN1CCN(S(=O)(=O)c2cccc(C(=O)NC3(C)CCS(=O)(=O)C3)c2)CC1 (stereo unspecified),0,-1,0,41*,-22
Cn1c(=O)n(C)c2cc(N3CCCCC3)c(NC(=O)c3ccc(Cl)cc3)cc21,0,nt,nt,2,nt
CC(C)[C@H]1CN=C2N(C[C@H](C)NC(=O)CCC3CCCCC3)[C@H](Cc3ccc(O)cc3)CN21,0,77*,1,-23,-24
CCOc1cc(C(=O)NN2CCOCC2)cc(OCC)c1OCC,0,36*,-2,1,0
CC(=O)c1ccc(OCC(O)CN2CCN(Cc3ccc4c(c3)OCO4)CC2)cc1 (stereo unspecified),2,56*!,-2,3,-6
CCc1cc(C(=O)NCC(c2cccs2)N2CCOCC2)sc1C (stereo unspecified),0,31*,-2,-5,-38
COc1ccc(OC)c(NC(=O)CSC2=Nc3ccccc3C3=NC(CC(=O)NCc4ccc5c(c4)OCO5)C(=O)N23)c1 (stereo unspecified),0,nt,nt,9,nt
COc1ccc(/C=C2\SC(=S)N(CCC(=O)N3CCCCC3)C2=O)cc1,0,-5,-6,16,-24
CCC12CCCN3CCc4c(n(c5ccccc45)C(O)(C(=O)OC)C1)C32 (stereo unspecified),0,51*,5,-30,-6
O=C(Nc1nc2c(s1)CN(Cc1ccccc1)CC2)c1cccc(S(=O)(=O)N2CCc3ccccc32)c1,9,41*,1,-20,-4
CCOC(=O)N1CCC(N2CCN(S(=O)(=O)CC)CC2)CC1,0,-4,2,-3,-12
COCCCNC(=O)c1cn(Cc2c(F)cccc2Cl)nn1,-1,32*,-1,-9,5
COc1ccc(C(=O)CN2C(=O)N(c3cc(C)cc(C)c3)S(=O)(=O)c3ccccc32)cc1,-1,nt,nt,4,nt
CC1CCc2cc(F)ccc2N1C(=O)C12CCC(C)(C(=O)O1)C2(C)C (stereo unspecified),0,32*,-3,-5,1
O=C(CSc1nccn1Cc1ccc(F)cc1)NCc1ccco1,1,nt,nt,-6,nt
O=C(O)c1cccc2c1C(=O)c1cc([N+](=O)[O-])cc([N+](=O)[O-])c1-2,nt,nt,74*,nt,8
COC(=O)c1ccc(NC(=O)Cn2nc(C(=O)Nc3ccc(C)cc3)ccc2=O)cc1,-1,30*,-4,-1,-2

# Screening data as filed in PubChem BioAssay.
